Data taken from PubChem BioAssay AID1159580 (chemical genetic matrix, 2015).
In all, about 5,500 compounds went through this assay and about 2,000 (36%) were called active. Not shown: some 18% with an inconclusive outcome. Rule as the data show it: active = normalized growth mostly below about 0.91 (no sharp cut-off); inconclusive = no clear call, values can overlap the other calls; inactive = mostly above about 0.92. The list shows a part of the results.

Assay: chemical genetic growth profiling, strain panel (AID 1159580);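 also: tested at 20 µM; growth read once vehicle control cultures reached saturation at 30 °C; 1 = growth at the plate median or of vehicle wells; lower values mean less growth of the strain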
Settings: S. cerevisiae deletion strains, growth OD
[1] = locus YHR030C, strain SLT2, hits give low values
[2] = locus YJL095W, strain BCK1, hits give low values

Measured: normalized growth

CC(C)C1COc2cc3oc(=O)ccc3cc2O1 (centres undefined)
active: locus YBR021W, strain FUR4, hits give low values 0.0979 | locus YBR229C, strain ROT2, hits give low values 0.837 | locus YCL029C, strain bik1, hits give low values 0.616 | locus YDL035C, strain GPR1, hits give low values 0.389 | locus YDL074C, strain BRE1, hits give low values 0.287 | locus YDL101C, strain DUN1, hits give low values 0.293 | locus YDL185W, strain tfp1, hits give low values 0.874 | locus YDL192W, strain arf1, hits give low values 0.0841 | locus YDR101C, strain arx1, hits give low values 0.714 | locus YDR162C, strain NBP2, hits give low values 0.0569 | locus YDR318W, strain mcm21, hits give low values 0.546 | locus YDR388W, hits give low values 0.241 | locus YDR502C, strain sam2, hits give low values 0.289 | locus YEL061C, strain CIN8, hits give low values 0.17 | locus YER110C, hits give low values 0.698 | locus YER155C, strain BEM2, hits give low values 0.592 | locus YER167W, strain BCK2, hits give low values 0.503 | locus YGL086W, strain mad1, hits give low values 0.589 | locus YGL248W, strain PDE1, hits give low values 0.257 | locus YGR078C, strain PAC10, hits give low values 0.191 | locus YGR135W, strain pre9, hits give low values 0.366 | locus YGR252W, strain gcn5, hits give low values 0.209 | [1] 0.0511 | locus YHR079C, strain IRE1 (second series), hits give low values 0.89 | locus YHR094C, strain hxt1, hits give low values 0.92 | locus YHR129C, strain ARP1, hits give low values 0.396 | locus YHR200W, strain rpn10, hits give low values 0.433 | locus YIL066C, strain RNR3, hits give low values 0.223 | locus YIL073C, strain SPO22, hits give low values 0.122 | locus YIR030C, strain dcg1, hits give low values 0.701 | [2] 0.0654 | locus YJL134W, strain LCB3, hits give low values 0.906 | locus YJL168C, strain set2, hits give low values 0.834 | locus YJL187C, strain SWE1 (second series), hits give low values 0.497 | locus YJR043C, strain POL32, hits give low values 0.218 | locus YJR075W, strain HOC1, hits give low values 0.688 | locus YKR001C, strain vps1, hits give low values 0.0786 | locus YLR039C, strain RIC1, hits give low values 0.106 | locus YLR058C, strain SHM2, hits give low values 0.466 | locus YLR102C, strain apc9, hits give low values 0.887 | locus YLR262C, strain YPT6, hits give low values 0.148 | locus YLR268W, strain sec22, hits give low values 0.443 | locus YLR330W, strain CHS5, hits give low values 0.0515 | locus YLR342W, strain FKS1 (second series), hits give low values 0.0669 | locus YLR371W, strain rom2, hits give low values 0.0882 | locus YLR418C, strain cdc73, hits give low values 0.125 | locus YML016C, strain PPZ1, hits give low values 0.381 | locus YML032C, strain rad52, hits give low values 0.639 | locus YML124C, strain tub3, hits give low values 0.738 | locus YMR078C, strain ctf18, hits give low values 0.792 | locus YMR223W, strain ubp8, hits give low values 0.44 | locus YMR307W, strain GAS1, hits give low values 0.196 | locus YNL067W, strain RPL9B, hits give low values 0.711 | locus YNL128W, strain TEP1, hits give low values 0.348 | locus YNL233W, strain BNI4, hits give low values 0.285 | locus YNL271C, strain bni1, hits give low values 0.728 | locus YNL298W, strain CLA4, hits give low values 0.754 | locus YNL307C, strain MCK1, hits give low values 0.157 | locus YNL322C, strain KRE1, hits give low values 0.0872 | locus YNR052C, strain pop2, hits give low values 0.145 | locus YOL006C, strain TOP1, hits give low values 0.152 | locus YOL147C, strain pex11, hits give low values 0.66 | locus YOR061W, strain CKA2, hits give low values 0.101 | locus YOR069W, strain VPS5, hits give low values 0.519 | locus YOR136W, strain idh2, hits give low values 0.842 | locus YOR144C, strain elg1, hits give low values 0.843 | locus YOR184W, strain ser1, hits give low values 0.262 | locus YOR316C, strain cot1, hits give low values 0.875 | locus YPR119W, strain clb2, hits give low values 0.336 | locus YPR163C, strain tif3, hits give low values 0.703 | locus YPR167C, strain met16, hits give low values 0.636 | strain wtn01, hits give low values 0.394
inactive: locus YGL078C, strain dbp3, hits give low values 0.976 | locus YIL125W, strain kgd1, hits give low values 0.958 | locus YKL009W, strain mrt4, hits give low values 0.916 | locus YKL068W, hits give low values 0.964 | locus YKL085W, strain MDH1 (second series), hits give low values 0.945 | locus YKL085W, strain MDH1, hits give low values 0.945 | locus YNL250W, strain rad50, hits give low values 0.989 | locus YOL012C, strain htz1 0.681 | locus YPR141C, strain kar3, hits give low values 0.959

O=c1ccc2cc(OC3OC(CO)C(O)C(O)C3O)c(O)cc2o1 (centres undefined)
inactive: locus YAL021C, strain ccr4, hits give low values 0.959 | locus YAL026C, strain drs2, hits give low values 1 | locus YAL030W, strain snc1, hits give low values 0.986 | locus YBL061C, strain skt5, hits give low values 1 | locus YBR009C, strain hhf1, hits give low values 0.995 | locus YBR023C, strain chs3, hits give low values 0.992 | locus YBR171W, strain sec66, hits give low values 1 | locus YBR231C, strain swc5, hits give low values 1.03 | locus YBR279W, strain paf1, hits give low values 0.998 | locus YCL011C, strain gbp2, hits give low values 0.974 | locus YCL016C, strain dcc1, hits give low values 0.979 | locus YCL069W, strain vba3, hits give low values 0.983 | locus YCR088W, strain abp1, hits give low values 0.985 | locus YDL005C, strain med2, hits give low values 0.989 | locus YDL040C, strain nat1, hits give low values 0.991 | locus YDR001C, strain nth1, hits give low values 0.972 | locus YDR069C, strain doa4, hits give low values 0.998 | locus YDR137W, strain rgp1, hits give low values 0.976 | locus YDR159W, strain sac3, hits give low values 1.06 | locus YDR195W, strain ref2 0.973 | locus YDR297W, strain sur2, hits give low values 0.995 | locus YDR334W, strain swr1, hits give low values 0.991 | locus YDR335W, strain msn5, hits give low values 0.991 | locus YDR392W, strain spt3, hits give low values 0.927 | locus YEL003W, strain gim4, hits give low values 1 | locus YEL037C, strain rad23, hits give low values 0.986 | locus YEL061C, strain CIN8 (second series), hits give low values 0.984 | locus YER015W, strain faa2, hits give low values 1 | locus YER016W, strain bim1, hits give low values 0.993 | locus YER111C, strain swi4, hits give low values 1.01 | locus YER155C, strain BEM2 (second series), hits give low values 1.07 | locus YFR010W, strain ubp6, hits give low values 0.997 | locus YGL167C, strain pmr1, hits give low values 0.989 | locus YGL173C, strain kem1, hits give low values 0.998 | locus YGL227W, strain vid30, hits give low values 0.989 | locus YGL240W, strain doc1, hits give low values 1.04 | locus YGL253W, strain hxk2, hits give low values 0.996 | locus YHR013C, strain ard1, hits give low values 0.992 | locus YHR027C, strain rpn1, hits give low values 0.977 | [1] 0.985 | locus YHR079C, strain IRE1, hits give low values 0.969 | locus YHR142W, strain chs7, hits give low values 0.959 | locus YJL092W, strain hpr5, hits give low values 0.981 | locus YJL095W, strain BCK1 (second series), hits give low values 0.995 | [2] 0.968 | locus YJL115W, strain asf1, hits give low values 0.973 | locus YJL129C, strain trk1, hits give low values 1 | locus YJL154C, strain vps35, hits give low values 0.981 | locus YJL164C, strain tpk1, hits give low values 0.947 | locus YJL166W, strain qcr8, hits give low values 1 | locus YJR066W, strain TOR1, hits give low values 0.919 | locus YKL160W, strain elf1, hits give low values 0.966 | locus YKR026C, strain gcn3, hits give low values 1 | locus YKR091W, strain srl3, hits give low values 0.989 | locus YLL001W, strain dnm1, hits give low values 0.993 | locus YLL026W, hits give low values 0.988 | locus YLL041C, strain sdh2, hits give low values 0.983 | locus YLR027C, strain aat2, hits give low values 1.01 | locus YLR113W, strain HOG1, hits give low values 0.973 | locus YLR221C, strain rsa3, hits give low values 1.04 | locus YLR258W, strain gsy2, hits give low values 0.972 | locus YLR262C, strain YPT6 (second series), hits give low values 0.98 | locus YLR320W, strain mms22, hits give low values 1.04 | locus YLR342W, strain FKS1, hits give low values 0.995 | locus YLR357W, strain rsc2, hits give low values 1 | locus YLR370C, strain arc18, hits give low values 1.02 | locus YLR384C, strain iki3, hits give low values 1.01 | locus YML120C, strain ndi1, hits give low values 0.988 | locus YMR058W, strain fet3, hits give low values 1 | locus YMR125W, strain sto1, hits give low values 0.92 | locus YMR129W, hits give low values 0.993 | locus YMR205C, strain PFK2, hits give low values 0.969 | locus YMR231W, strain pep5, hits give low values 1 | locus YNL071W, strain lat1, hits give low values 0.988 | locus YNL183C, strain NPR1, hits give low values 0.897 | locus YNL209W, strain ssb2, hits give low values 0.99 | locus YNL248C, strain rpa49, hits give low values 1.04 | locus YNL322C, strain KRE1 (second series), hits give low values 1.01 | locus YNR049C, strain mso1, hits give low values 0.982 | locus YOR001W, strain rrp6, hits give low values 1.02 | locus YOR070C, strain gyp1, hits give low values 0.998 | locus YOR080W, strain dia2, hits give low values 1.01 | locus YOR083W, strain WHI5, hits give low values 0.964 | locus YOR106W, strain vam3, hits give low values 0.939 | locus YOR231W, strain MKK1, hits give low values 0.973 | locus YOR265W, strain rbl2, hits give low values 1 | locus YOR270C, strain vph1, hits give low values 1.03 | locus YOR290C, strain snf2, hits give low values 0.919 | locus YPL051W, strain arl3, hits give low values 1.02 | locus YPL078C, strain atp4, hits give low values 0.935 | locus YPL106C, strain sse1, hits give low values 1.01 | locus YPL240C, strain hsp82, hits give low values 0.998 | locus YPL256C, strain CLN2, hits give low values 0.956
